Results with a measured potency or affinity are listed apart. A number with no mark means an inactive call. How the calls were made is not given here.
experiment: Vero 76 cell cytotoxicity, dose response, cytotoxicity control, set 3 (AID 602439); settings: Vero 76 cell viability; series mostly up to 50 µM; viability: at the top concentration

| Structure (SMILES) | viability |
| --- | --- |
| O=C(Cc1cccs1)Nc1nc2ccccc2s1 | 92% |
| CC(C)N1CCN(Cc2nc3ccc([N+](=O)[O-])cc3c(=O)n2-c2ccccc2F)CC1 | 91.7% |
| O=C(Cc1ccccc1)Nc1nc2c(s1)CCCC2 | 94.1% |
| O=c1c2cc([N+](=O)[O-])ccc2nc(CN2CCOCC2)n1-c1ccccc1F | 96.3% |
| CN1CCN(Cc2nc3ccc([N+](=O)[O-])cc3c(=O)n2-c2ccccc2F)CC1 | 92.9% |
| CCN1CCN(Cc2nc3ccc([N+](=O)[O-])cc3c(=O)n2-c2ccccc2F)CC1 | 91.3% |
| CN(C(=O)Cc1cccs1)c1nc2c(s1)CCCC2 | 93.3% |
| O=C(Cc1cccs1)Nc1nccs1 | 101% |
